Data on 50 molecules can be found in PubChem BioAssay AID651812 (National Center for Advancing Translational Sciences (NCATS), 2012).

Among all 2,100 compounds or so, about 650 (31%) were called active. Inconclusive results (about 16%) are left out. Calls follow the shape of the dose curve; as a rule, active = well fitted inhibition curve with a large enough effect; inconclusive = small, poorly fitted or top-dose-only effect; inactive = flat fitted curve, though single readings scatter. Some of the results follow. Where a call stands in place of a potency, no number is given.
Potency is read from the fitted curve at half-maximal effect.

The nature of the experiment: qHTS for inhibitors of Vif-A3G interactions: Cherry picks. Also: nearly all actives have a fitted effect of over 80% in size. The conditions noted are these: HeLa A3G-eYFP + Vif (tagged APOBEC3G with the HIV-1 protein that degrades it), 24 h; Potency: eYFP fluorescence increase; series mostly up to 36.9 µM. The procedure, abridged: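 Cherry-picked compounds tested at several concentrations on A3G-eYFP/Vif HeLa cells for 24 hours; loss of Vif-driven degradation read as eYFP fluorescence by cytometric plate imaging, 488 nm excitation, 500-530 nm emission.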
`Cc1cc(C(=O)N/N=C/c2ccc(C)o2)c2ccccc2n1`: the Potency result was “inactive”. The result for `Cc1ccc(-c2nc3ccccc3o2)cc1NC(=S)NC(=O)/C=C/c1ccco1` reads “inactive”; that for `O=C(NC(=S)Nc1c(Cl)cc(Cl)cc1Cl)c1ccccc1`, “inactive”; that for `O=c1[nH]cnc2n[nH]nc12`, “inactive”.

Take `CC(=O)c1cc(NC(=O)c2ccc(C)cc2)c(=O)oc1/C=C/N(C)C`: the Potency is 16.4 µM (active). As for `C=CCN1C=CC(=CC=C(C#N)C#N)C=C1`, the Potency was 14 µM (active). The result for `Cc1ccc(C2NC(=O)c3ccccc3N2)s1` (stereo not given) reads “inactive”; that for `O=[N+]([O-])c1ccc(N/N=C/c2c[nH]c3ccccc23)cc1`, 11.6 µM (active). Consider `Cc1ccc(NC(=O)CSc2n[nH]c(-c3ccccn3)n2)cc1`, for which the Potency result was “inactive”. Consider `COCCCNC(=S)N/N=C/c1ccc(OC)cc1`, for which the Potency result is “inactive”. In the case of `CCN(CC)c1ccc(/C=N/N=C(N)N)c(O)c1`, the Potency result is “inactive”. Take `COc1ccc(NC(=O)C2Cc3c(-c4cccc(NC(C)=O)c4)ccnc3O2)cn1` (stereo not given): the Potency result was “inactive”.

`COc1ccccc1C(=O)Nc1ccc2c(c1)CN(C(=O)CSC)CC2`: the Potency entry was “inactive”. Regarding `COc1ccccc1NC1=NC(c2ccc(Cl)cc2)N=C(N)N1` (stereo not given), the Potency entry is “inactive”.

With `COC(=O)c1cc(Nc2nc3ccccc3nc2NS(=O)(=O)c2ccc(C)cc2)ccc1Cl`, the Potency result was “inactive”. The result for `COc1cc(/C=N\Nc2ccc([N+](=O)[O-])cc2)ccc1OCC(=O)Nc1ccc(C)c(C)c1` reads 8.2 µM (active). Regarding `CCOC(=O)C(=Cc1ccc(-n2cncn2)cc1)C(=O)OCC`, the Potency entry was “inactive”. For the molecule `COc1ccc2nc(Nc3nc(CSc4ccc(C)cc4)cc(=O)[nH]3)nc(C)c2c1`, the Potency entry was “inactive”. For the molecule `O=C(CN1C(=O)S/C(=C\c2cc(Cl)c(O)c(Cl)c2)C1=O)Nc1ccccc1`, the Potency is 20.6 µM (active). For `CC(C)OC(=O)c1cc(C(=O)c2cc(F)ccc2O)coc1=N`, the Potency was 20.6 µM (active). On to `Cc1ccc2[nH]c(C(=O)NN=C3CCCCC3)c(-c3ccccc3)c2c1`, for which the Potency result is “inactive”.

As for `CCCCN1C(=O)C2Cc3c([nH]c4ccccc34)CN2C1=S` (stereo not given), the Potency was 14 µM (active). In the case of `CC(C)CN(CC(C)C)S(=O)(=O)c1ccc(C(=O)Nc2sc3c(c2C(N)=O)CCN(C(C)C)C3)cc1`, the Potency was 18.4 µM (active).

For the molecule `COc1ccccc1-c1c(C#N)c(N)nc2c1CCc1ccccc1-2`, the Potency result is “inactive”. Take `N#CC1=C(N)Oc2cc(N)ccc2C1C1CC=CCC1` (stereo not given): the Potency result was “inactive”. For the molecule `CC(=O)Nc1cccc(-c2ccnc3c2CC(C(=O)Nc2ccc4c(c2)OCO4)O3)c1` (stereo not given), the Potency result is “inactive”. Turning to `CCOC(=O)N1CCc2c(sc3c2C(=O)NC(c2ccc(N(C)C)cc2)N3)C1` (stereo not given), the Potency is 20.6 µM (active). As for `CCOC(=O)C(=Cc1ccc(-n2ccnc2)cc1)C(=O)OCC`, the Potency entry is “inactive”.

`C[C@]1(O)CC(=O)C=C[C@H]1Nc1ccccc1`: the Potency result was “inactive”. In the case of `O=Cc1sc(Nc2ccccc2)nc1Cl`, the Potency is 23.1 µM (active). The value for `C/C(=N/Nc1ccc([N+](=O)[O-])cc1)c1c[nH]c2ccccc12` was 8.2 µM (active); that for `COc1ccccc1CNC(=O)c1ccc(Nc2nc3ccccc3n3nnnc23)cc1` was 20.6 µM (active). The result for `Nc1ccc2nc(-c3ccccc3)c(-c3ccccc3)nc2c1` reads “inactive”; that for `Cc1cccc(C=Nc2ccccc2C(N)=O)c1`, “inactive”. In the case of `CCCN1C(=O)C(Cc2nc3ccccc3c(=O)n2CC)c2cc(Br)ccc21` (stereo not given), the Potency entry is “inactive”.

On to `Cc1ccc(N=C2NC(=O)CC(C(=O)Nc3ccc4c(c3)OCO4)S2)cc1` (stereo not given), for which the Potency result is “inactive”.

On to `Cc1cc(/C=C/c2ccnc3ccccc23)ccc1N`, for which the Potency is 18.4 µM (active). Take `CCOC(=O)c1sc(NC(=S)NC(=O)c2ccco2)nc1C`: the Potency result is “inactive”. The value for `CC(=O)c1cccc(-c2ccnc3c2CC(C(=O)NCc2ccc(F)c(F)c2)O3)c1` (stereo not given) was “inactive”; that for `N#Cc1c(C(F)(F)F)cc(-c2cccs2)nc1SCC(=O)Nc1cccc(C(F)(F)F)c1` was 18.4 µM (active). The result for `N#Cc1c(NC(=O)c2ccc([N+](=O)[O-])o2)sc2c1CCC2` reads “inactive”; that for `Nc1c(C(=O)N/N=C/c2ccccc2Cl)oc2nc(-c3ccccc3)cc(-c3ccco3)c12`, 5.8 µM (active). As to `Cc1ccc(NC(=O)/C(C#N)=C\c2ccc(-c3ccc(Cl)cc3)o2)c(C)c1`, the Potency is 7.31 µM (active). For the molecule `O=C1c2cccc3c(N4CCCCC4)ccc(c23)C(=O)N1c1cccc(O)c1`, the Potency result is “inactive”. `Cc1coc(NC(=O)CSc2nc(-c3ccncc3)cc(C(F)(F)F)c2C#N)n1`: the Potency was 14.6 µM (active). Consider `Cc1c(C(=O)C(=O)N2CC=C(c3ccccc3)CC2)c2ccccc2n1C`, for which the Potency result was “inactive”. Take `C=CCOc1c(Cl)cc(C(=S)N2CCCC2)cc1OCC`: the Potency entry is “inactive”. Take `Cc1cccc(N2CCN(C(=O)c3cccc(N4CCCC4=O)c3)C(C)C2)c1` (stereo not given): the Potency entry is “inactive”. Consider `CN(C)c1ccc(/C=C2\Cc3ccccc3C2=O)cc1`, for which the Potency was 3.26 µM (active). Regarding `CC(=O)Nc1ccc2nc(NC(=O)c3ccc([N+](=O)[O-])o3)sc2c1`, the Potency result was “inactive”.
